Data as given in PubChem BioAssay (Tox21).
Results filed as inconclusive are left out. Active and inactive are the calls of the source. Unless noted, calls follow the shape of the full dose curve.

Columns and labels:
[1] = target: Nuclear receptor subfamily 1 group I member 3 (Homo sapiens) (UniProt Q14994); assay: qHTS assay to identify small molecule agonists of the constitutive androstane receptor (CAR) signaling pathway (AID 1224839; active = well fitted curve in the direction sought with a large enough effect in the repeat runs; an effect the other way counts as inactive or inconclusive; also: nearly all actives have a fitted effect of over 15% in size; also: potency is read from the fitted curve at half-maximal effect;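 as to activation: HepG2 cells stably carrying human CAR and a CYP2B6 luciferase reporter; series mostly up to about 92 µM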)
Nuclear receptor subfamily 1 group I member 3 (Homo sapiens), sequence (Q14994 whole entry, looked up): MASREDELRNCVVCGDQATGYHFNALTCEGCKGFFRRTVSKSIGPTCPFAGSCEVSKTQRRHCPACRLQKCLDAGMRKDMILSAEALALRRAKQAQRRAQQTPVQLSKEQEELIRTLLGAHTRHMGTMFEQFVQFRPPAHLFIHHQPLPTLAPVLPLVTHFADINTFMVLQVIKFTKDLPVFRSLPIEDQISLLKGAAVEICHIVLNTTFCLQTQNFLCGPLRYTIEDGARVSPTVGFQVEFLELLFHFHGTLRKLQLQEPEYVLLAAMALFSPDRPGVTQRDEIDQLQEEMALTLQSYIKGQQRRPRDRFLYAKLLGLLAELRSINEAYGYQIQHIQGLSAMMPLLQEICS
How it was run: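 Compounds tested at 15 concentrations on HepG2 cells stably harbouring hCAR and CYP2B6-2.2kb reporter constructs, co-treated with PK11195 (0.75 uM final), 24 h at 37 C; luminescent reporter signal quantified.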

[2] = qHTS assay to identify small molecule antagonists of the estrogen related receptor signaling pathway with the pleiotropic PPARgamma coactivator (PGC) from Tox21 10K library - cell viability counter screen (AID 1224840; active = well fitted cell-killing curve with a large enough effect in the repeat runs, not every such curve was filed as active; also: nearly all actives have a fitted effect of over 40% in size)
How it was run: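 Compounds in DMSO, alongside positive and negative controls, were pinned onto PGC/ERR cells (2,000 per well). Exposure lasted 17.5 hours at 37 C, followed by a 30-minute CellTiter-Fluor incubation and fluorescence reading.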

[3] = target: Thyrotropin receptor (Homo sapiens) (UniProt P16473); assay: qHTS assay to identify small molecule agonists of the thyroid stimulating hormone receptor (TSHR) signaling pathway (AID 1224843); also: nearly all actives have a fitted effect of over 45% in size
Thyrotropin receptor (Homo sapiens), sequence (P16473 whole entry, looked up): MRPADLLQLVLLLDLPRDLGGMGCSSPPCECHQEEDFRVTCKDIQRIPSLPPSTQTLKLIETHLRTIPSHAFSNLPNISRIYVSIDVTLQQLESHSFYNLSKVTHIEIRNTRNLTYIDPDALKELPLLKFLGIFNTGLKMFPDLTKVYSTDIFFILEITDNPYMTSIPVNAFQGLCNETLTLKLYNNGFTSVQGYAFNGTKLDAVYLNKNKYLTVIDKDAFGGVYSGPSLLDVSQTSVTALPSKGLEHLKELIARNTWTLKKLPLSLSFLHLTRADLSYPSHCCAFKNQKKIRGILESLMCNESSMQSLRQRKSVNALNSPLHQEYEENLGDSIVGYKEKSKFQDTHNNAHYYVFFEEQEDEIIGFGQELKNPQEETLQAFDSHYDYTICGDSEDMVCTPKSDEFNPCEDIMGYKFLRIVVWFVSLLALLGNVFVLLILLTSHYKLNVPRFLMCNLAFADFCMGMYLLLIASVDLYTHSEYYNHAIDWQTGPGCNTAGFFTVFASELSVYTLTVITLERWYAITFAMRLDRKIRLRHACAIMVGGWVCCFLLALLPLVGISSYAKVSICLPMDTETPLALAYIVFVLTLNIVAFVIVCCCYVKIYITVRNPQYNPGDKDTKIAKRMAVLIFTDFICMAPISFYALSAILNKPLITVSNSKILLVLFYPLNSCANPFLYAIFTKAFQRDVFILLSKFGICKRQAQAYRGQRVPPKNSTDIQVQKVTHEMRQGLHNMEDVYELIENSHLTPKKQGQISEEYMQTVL
How it was run: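 HEK293 cells stably bearing the thyrotropin receptor were plated at 800 cells/well and challenged with compound (30 min, RT). Accumulated cAMP was quantified via cAMP-d2 competing for cryptate-tagged antibody.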

[4] = qHTS assay to identify small molecule agonists of the hypoxia (HIF-1) signaling pathway - cell viability counter screen (AID 1224844); also: nearly all actives have a fitted effect of over 50% in size
How it was run: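 Luminescent ATP content (CellTiter-Glo, 30 min, room temperature) served as the viability measure in HRE-bla ME-180 cells exposed to compounds for 17 hrs in low-serum medium (0.5% dialyzed FBS).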

[5] = qHTS assay to identify small molecule agonists of H2AX (AID 1224845; active = well fitted activation curve with a large enough effect in the signal ratio in the repeat runs, not every such curve was filed as active; the % refers to the signal ratio)
How it was run: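 Phospho-H2AX Ser139 measured by HTRF (ex 320 nm; em 665 and 620 nm) after 24 hr antibody incubation. Compounds, 15 concentrations, 0.76% DMSO, were applied to CHO-K1 cells for 3hr at 37C before lysis.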

[6] = qHTS assay to identify small molecule agonists of the hypoxia (HIF-1) signaling pathway (AID 1224846; active = well fitted activation curve with a large enough effect in the signal ratio in the repeat runs, not every such curve was filed as active; the % refers to the signal ratio)
How it was run: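 Measured by blue/green FRET after loading CCF4-AM: beta-lactamase expressed from a hypoxia response element in ME-180 cells. Test agents were delivered in DMSO and left 17 hrs; cells had been plated 5 hrs earlier in low-serum (0.5% dialyzed FBS) medium.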

[7] = qHTS assay to identify small molecule agonists of H2AX - cell viability counter screen (AID 1224847); also: top concentration of the series differs between compounds; nearly all actives have a fitted effect of over 30% in size
How it was run: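 Compounds tested at 15 concentrations were incubated 3 hr at 37C with wild-type CHO-K1 cells; cellular ATP-based luminescence (CellTiter-Glo) indicated viability.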

[8] = qHTS assay to identify small molecule antagonists of the estrogen related receptor signaling pathway with the pleiotropic PPARgamma coactivator (PGC) from Tox21 10K library (AID 1224841; call rule not given here; also: series mostly up to about 92 µM; actives are mostly falling curves and most rising ones were filed inactive; nearly all actives have a fitted effect of over 50% in size)
How it was run: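 Compound exposure ran 18 hours at 37 C in PGC/ERR cells (2,000/well) that had first rested 6 hours in a 37 C/5% CO2 incubator. Luciferase activity was then detected with One-Glo after a 30-minute room-temperature step.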

[9] = qHTS assay to identify small molecule agonists of the estrogen related receptor signaling pathway with the pleiotropic PPARgamma coactivator (PGC) from Tox21 10K library (AID 1224842; active = well fitted curve in the direction sought with a large enough effect in the repeat runs; an effect the other way counts as inactive or inconclusive; also: nearly all actives have a fitted effect of over 15% in size)
How it was run: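 Luminescence from One-Glo (30 min, room temperature) measured after PGC/ERR cells had 18 h at 37 C with pinned compound (23 nL in DMSO). Cells had been seeded at 2,000 per well and pre-incubated 6 h.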

[10] = qHTS assay to identify small molecule antagonists of the estrogen related receptor (ERR) signaling pathway from Tox21 library (AID 1224848; active = well fitted curve in the direction sought with a large enough effect in the repeat runs; an effect the other way counts as inactive or inconclusive; also: nearly all actives have a fitted effect of over 50% in size; also: potency is read from the fitted curve at half-maximal effect)
How it was run: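 Reading was by luminescence 30 min after ONE-Glo addition. Before that, ERR cells at 2,000 per well had rested 6 h at 37 C/5% CO2 and then received pin-tooled compounds in DMSO for 18 h at 37 C.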
% is scaled to controls: 0 for no effect and ±100 for the full control effect.

N[C@@H](CSCCCO)C(=O)O
inactive: activation [1] 0.0803% [at 19 µM] | viability change, negative = cytotoxic [2] -0.0206% [at 19 µM] | activation [3] 0.239% [at 19 µM] | activity change, negative = cytotoxicity [4] 0.058% [at 15.8 µM] | activation (H2AX phosphorylation) [5] 1.1% [at 31.6 µM] | activation [6] -1.56% [at 15.8 µM] | activity change, negative = cytotoxicity [7] -1.29% [at 31.6 µM]

O=C=NCC1CCCC(CN=C=O)C1 (configuration not stated)
inactive: Potency [1] | outcome [2] | outcome [3] | outcome [4] | outcome [5] | outcome [6]

CCCCCCCCCCCCCBr
inactive: Potency [1] | outcome [2] | outcome [8] | outcome [9] | outcome [4] | outcome [5] | outcome [6] | outcome [7] | Potency [10]

c1ccc2c(CC3=NCCN3)cccc2c1
inactive: Potency [1] | outcome [2] | outcome [8] | outcome [9] | outcome [4] | outcome [5] | outcome [7] | Potency [10]

c1ccc(B(c2ccccc2)c2ccccc2)cc1
active: Potency [1] 48.5 µM
inactive: outcome [2] | outcome [8] | outcome [9] | outcome [4] | outcome [5] | outcome [6] | outcome [7] | Potency [10]

O=C(CCCCC(=O)Nc1c(I)cc(I)c(C(=O)O)c1I)Nc1c(I)cc(I)c(C(=O)O)c1I
active: Potency [10] 21.1 µM
inactive: Potency [1] | outcome [2] | outcome [9] | outcome [3] | outcome [4] | outcome [7]

CC(C)C[C@@H]1[C@H](c2ccccc2)OC(=O)N1CCCN1CCCCCC1
inactive: Potency [1] | outcome [2] | outcome [8] | outcome [9] | outcome [4] | outcome [5] | outcome [6] | outcome [7] | Potency [10]

CC1c2ccccc2CN1NC(=O)c1ccc(Cl)c(S(N)(=O)=O)c1 (configuration not stated)
inactive: Potency [1] | outcome [2] | outcome [9] | outcome [3] | outcome [4] | outcome [5] | outcome [6] | outcome [7] | Potency [10]

CCC(C)OC(C)CC (configuration not stated)
inactive: Potency [1] | outcome [2] | outcome [3] | outcome [4] | outcome [5] | outcome [6]

CCC/C=C(\C=O)CC
inactive: Potency [1] | outcome [2] | outcome [3] | outcome [4] | outcome [5] | outcome [6] | outcome [7]

CC(C)NC(=O)c1ccc(C=O)cc1
inactive: Potency [1] | outcome [2] | outcome [3] | outcome [4] | outcome [5] | outcome [6] | outcome [7]

C=CCSSCCC
inactive: Potency [1] | outcome [2] | outcome [3] | outcome [4] | outcome [5] | outcome [6] | outcome [7]

OC[C@H]1O[C@@H](O[C@@H]2[C@@H](CO)O[C@](O)(CO)[C@H]2O)[C@H](O)[C@@H](O)[C@H]1O
inactive: Potency [1] | outcome [2] | outcome [3] | outcome [4] | outcome [5] | outcome [6] | outcome [7]

C=CCCCCCCCC
inactive: Potency [1] | outcome [2] | outcome [3] | outcome [4] | outcome [5] | outcome [6] | outcome [7]

CC(C)Cn1cnc2c1c(=O)n(C)c(=O)n2C
inactive: Potency [1] | outcome [2] | outcome [3] | outcome [4] | outcome [5] | outcome [6] | outcome [7]

CC(C)CO
inactive: Potency [1] | outcome [2] | outcome [3] | outcome [4] | outcome [5] | outcome [6] | outcome [7]

CN(C)CCCCl
inactive: Potency [1] | outcome [2] | outcome [3] | outcome [4] | outcome [5] | outcome [6] | outcome [7]

CCOC(=O)CC1(C)OCC(C)O1 (configuration not stated)
inactive: Potency [1] | outcome [2] | outcome [3] | outcome [4] | outcome [5] | outcome [6] | outcome [7]

CC(O)CC(C)O (configuration not stated)
inactive: Potency [1] | outcome [2] | outcome [3] | outcome [4] | outcome [5] | outcome [6] | outcome [7]

N#CCC(=O)NN
inactive: Potency [1] | outcome [2] | outcome [3] | outcome [4] | outcome [5] | outcome [6] | outcome [7]

Cc1ccc(C)c([N+](=O)[O-])c1
inactive: Potency [1] | outcome [2] | outcome [3] | outcome [4] | outcome [5] | outcome [6] | outcome [7]

O=[N+]([O-])c1c(Cl)cc(Cl)cc1Cl
inactive: Potency [1] | outcome [2] | outcome [3] | outcome [4] | outcome [5] | outcome [6] | outcome [7]

CCO
inactive: Potency [1] | outcome [2] | outcome [3] | outcome [4] | outcome [5] | outcome [6] | outcome [7]

COc1ccc2c(c1)c1c3n2CCN(C)C3=NCC1
inactive: Potency [1] | outcome [2] | outcome [3] | outcome [4] | outcome [5] | outcome [6] | outcome [7]

O=C(O)c1cc2ccccc2nc1C(=O)O
inactive: Potency [1] | outcome [2] | outcome [3] | outcome [4] | outcome [5] | outcome [6] | outcome [7]

CC(C)COC(=O)c1ccccc1
inactive: Potency [1] | outcome [2] | outcome [3] | outcome [4] | outcome [5] | outcome [6] | outcome [7]

CC(C)C1OCCN1CCOC(=O)NCCCCCCNC(=O)OCCN1CCOC1C(C)C (configuration not stated)
inactive: Potency [1] | outcome [2] | outcome [3] | outcome [4] | outcome [5] | outcome [6] | outcome [7]

CCCCCCCCCCCCCCC(=O)NC(CO)CCCCCCCCCCCCCC (configuration not stated)
inactive: Potency [1] | outcome [2] | outcome [3] | outcome [4] | outcome [5] | outcome [6] | outcome [7]

Cc1cccc(Cl)c1
inactive: Potency [1] | outcome [2] | outcome [3] | outcome [4] | outcome [5] | outcome [6] | outcome [7]

CO[Si](CCCn1c(=O)n(CCC[Si](OC)(OC)OC)c(=O)n(CCC[Si](OC)(OC)OC)c1=O)(OC)OC
inactive: Potency [1] | outcome [2] | outcome [3] | outcome [4] | outcome [5] | outcome [6] | outcome [7]
